The values below come from PubChem BioAssay (EPA / NIEHS).

Active and inactive are the calls of the source. How the source made its calls: active means hit-call score of the fitted dose curve at least 0.9, where 1 is the maximum; inactive means score below 0.9.

Holding throughout (conditions): mRNA level, 48 h; actives raise or lower the signal
Read-out in assay [1]: Glutamate-cysteine ligase catalytic (GCLC), GCLC (gene 2729)
Description: LTEA_HepaRG_GCLC: Life Technologies and Expression Analysis (LTEA) Assay for Glutamate-cysteine ligase catalytic (GCLC) using HepaRG (AID 2283498). In a few lines: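 HepaRG, 48 h exposure, 8-pt half-log series from 100 uM, 0.5% DMSO vehicle; TaqMan qRT-PCR for GCLC mRNA, housekeeping-normalized; bidirectional curve fit vs DMSO baseline.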

Read-out in assay [2]: growth arrest and DNA damage 45 (GADD45G), GADD45G (gene 10912)
Description: LTEA_HepaRG_GADD45G: Life Technologies and Expression Analysis (LTEA) Assay for growth arrest and DNA damage 45 (GADD45G) using HepaRG (AID 2283499). An outline of the steps:
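Differentiated human HepaRG cells, 48 h post-plating, exposed 48 h in serum-free induction medium to 8 half-log concentrations (top 100 uM, 0.5% DMSO) in duplicate. GADD45G mRNA measured by Fluidigm TaqMan qRT-PCR, normalized to ACTB, GAPDH, POLR2A; bidirectional fit versus DMSO.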

Read-out in assay [3]: Glutamate-cysteine ligase regulatory (GCLM), GCLM (gene 2730)
Description: LTEA_HepaRG_GCLM: Life Technologies and Expression Analysis (LTEA) Assay for Glutamate-cysteine ligase regulatory (GCLM) using HepaRG (AID 2283500). In a few lines: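 Endpoint is GCLM transcript level by qRT-PCR, normalized to three housekeeping genes, after 48 h chemical exposure of human HepaRG cells (0.5% DMSO vehicle, top 100 uM, half-log dilutions). Fitting was bidirectional relative to DMSO.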

Read-out in assay [4]: Glutathione S-transferase M3 (GSTM3), GSTM3 (gene 2947)
Description: LTEA_HepaRG_GSTM3: Life Technologies and Expression Analysis (LTEA) Assay for Glutathione S-transferase M3 (GSTM3) using HepaRG (AID 2283501). An outline of the steps:
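Differentiated human HepaRG cells were exposed in duplicate for 48 h in serum-free induction medium, 8 points from 100 uM top in half-log steps, 0.5% DMSO. GSTM3 mRNA was measured by TaqMan qRT-PCR, normalized to ACTB, GAPDH and POLR2A; bidirectional fit versus DMSO.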

Read-out in assay [5]: Heat shock 70 kDa protein 1 (HSPA1A), gene 3303
Description: LTEA_HepaRG_HSPA1A: Life Technologies and Expression Analysis (LTEA) Assay for Heat shock 70 kDa protein 1 (HSPA1A) using HepaRG (AID 2283502). In a few lines:
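Cells were plated and cultured for 48 h, then switched to serum-free induction medium. Chemicals were added at eight half-log concentrations up to 100 uM for 48 h. RNA was then isolated and HSPA1A measured by qRT-PCR with bidirectional curve fitting against DMSO.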

Read-out in assay [6]: Hypoxia-inducible factor 1-alpha (Homo sapiens) (UniProt Q16665)
Description: LTEA_HepaRG_HIF1A: Life Technologies and Expression Analysis (LTEA) Assay for Hypoxia-inducible factor 1 (HIF1A) Trancription factor using HepaRG (AID 2283503). In a few lines: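 HIF1A transcript level read by qRT-PCR (ACTB, GAPDH, POLR2A normalization) after 48 h chemical exposure of HepaRG cultures. Eight half-log concentrations, top 100 uM, 0.5% DMSO vehicle, duplicates; bidirectional curve fit against DMSO baseline.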

Read-out in assay [7]: 3-Hydroxy-3-Methylglutaryl-CoA Synthase 2 (HMGCS2), HMGCS2 (gene 3158)
Description: LTEA_HepaRG_HMGCS2: Life Technologies and Expression Analysis (LTEA) Assay for 3-Hydroxy-3-Methylglutaryl-CoA Synthase 2 (HMGCS2) using HepaRG (AID 2283504). In a few lines: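 Human HepaRG cells in serum-free induction medium were exposed in duplicate for 48 h to 8-point half-log series from 100 uM top in 0.5% DMSO. HMGCS2 mRNA measured by TaqMan qRT-PCR, normalised to ACTB, GAPDH, POLR2A; bidirectional fit versus DMSO.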

Read-out in assay [8]: Insulin Like Growth Factor 1 (IGF1), IGF1 (gene 3479)
Description: LTEA_HepaRG_IGF1: Life Technologies and Expression Analysis (LTEA) Assay for Insulin Like Growth Factor 1 (IGF1) using HepaRG (AID 2283506). In a few lines: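 Cells are thawed, plated and cultured 48 h, then exposed in duplicate to chemical (highest 100 uM, half-log steps, 0.5% DMSO) for another 48 h. Total RNA is analysed by Fluidigm qRT-PCR for IGF1 expression relative to vehicle.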

Read-out in assay [9]: Intercellular Adhesion Molecule 1 (ICAM1), ICAM1 (gene 3383)
Description: LTEA_HepaRG_ICAM1: Life Technologies and Expression Analysis (LTEA) Assay for Intercellular Adhesion Molecule 1 (ICAM1) using HepaRG (AID 2283507). In a few lines: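 Differentiated human HepaRG cells in serum-free induction medium exposed 48 h in duplicate to 8 half-log concentrations (top 100 uM, 0.5% DMSO). ICAM1 mRNA quantified by TaqMan qRT-PCR, normalized to ACTB, GAPDH and POLR2A; bidirectional fitting versus DMSO.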

Read-out in assay [10]: Insulin-like growth factor-binding protein 1 (IGFBP1), IGFBP1 (gene 3484)
Description: LTEA_HepaRG_IGFBP1: Life Technologies and Expression Analysis (LTEA) Assay for Insulin-like growth factor-binding protein 1 (IGFBP1) using HepaRG (AID 2283508). In a few lines:
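HepaRG cells, plated 48 h then switched to serum-free induction medium, exposed in duplicate for 48 h to 8-point half-log series from 100 uM in 0.5% DMSO. mRNA measured by qRT-PCR, normalized to ACTB/GAPDH/POLR2A; bidirectional fit versus DMSO.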

Read-out in assay [11]: Interleukin 6 (IL6), IL6 (gene 3569)
Description: LTEA_HepaRG_IL6: Life Technologies and Expression Analysis (LTEA) Assay for Interleukin 6 (IL6) using HepaRG (AID 2283509). In a few lines:
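qRT-PCR read-out of IL6 transcript, normalized to three housekeeping genes, after 48 h chemical exposure of HepaRG cells; 8-point half-log series, top 100 uM, 0.5% DMSO vehicle. Bidirectional curve fitting against DMSO baseline.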

Read-out in assay [12]: Interleukin 6 Receptor (IL6R), IL6R (gene 3570)
Description: LTEA_HepaRG_IL6R: Life Technologies and Expression Analysis (LTEA) Assay for Interleukin 6 Receptor (IL6R) using HepaRG (AID 2283510). In a few lines: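 Cells were thawed, plated and cultured 48 h, then medium was changed to serum-free induction medium. Chemicals were added in duplicate (100 uM top, half-log steps, 0.5% DMSO) for 48 h. Lysates were analyzed by qRT-PCR for IL6R expression.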

Read-out in assay [13]: Potassium channel subfamily K member 1 (KCNK1), KCNK1 (gene 3775)
Description: LTEA_HepaRG_KCNK1: Life Technologies and Expression Analysis (LTEA) Assay for Potassium channel subfamily K member 1 (KCNK1) using HepaRG (AID 2283511). In a few lines:
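HepaRG, 48 h exposure, 8-pt half-log series top 100 uM, 0.5% DMSO vehicle, duplicates. Readout: KCNK1 transcript by qRT-PCR (Fluidigm array), housekeeping-normalized; bidirectional curve fit relative to DMSO baseline.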

Read-out in assay [14]: Keratin 19 (KRT19), KRT19 (gene 3880)
Description: LTEA_HepaRG_KRT19: Life Technologies and Expression Analysis (LTEA) Assay for Keratin 19 (KRT19) using HepaRG (AID 2283512). In a few lines:
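Differentiated HepaRG cells in serum-free induction medium, exposed 48 h in duplicate to 8 half-log concentrations up to 100 uM in 0.5% DMSO. KRT19 mRNA by qRT-PCR, normalized to ACTB, GAPDH, POLR2A; bidirectional fit vs DMSO.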

Read-out in assay [15]: JUN Transcription Factor, JUN (gene 3725)
Description: LTEA_HepaRG_JUN: Life Technologies and Expression Analysis (LTEA) Assay for JUN Transcription Factor using HepaRG (AID 2283513). In a few lines: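 Read-out is JUN transcript level by TaqMan qRT-PCR, normalized to ACTB, GAPDH and POLR2A, after 48 h chemical treatment of HepaRG cells. Concentration-response spanned eight half-log points up to 100 uM in 0.5% DMSO.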

Read-out in assay [16]: Lipase C (LIPC), LIPC (gene 3990)
Description: LTEA_HepaRG_LIPC: Life Technologies and Expression Analysis (LTEA) Assay for Lipase C (LIPC) using HepaRG (AID 2283514). In a few lines:
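HepaRG, 48 h exposure, 8-pt half-log series from 100 uM in 0.5% DMSO, duplicates. Readout: LIPC mRNA by Fluidigm qRT-PCR, housekeeping-normalized (ACTB/GAPDH/POLR2A). Gain or loss fitted bidirectionally against DMSO baseline.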

Read-out in assay [17]: Lipoprotein lipase (LPL), LPL (gene 4023)
Description: LTEA_HepaRG_LPL: Life Technologies and Expression Analysis (LTEA) Assay for Lipoprotein lipase (LPL) using HepaRG (AID 2283515). In a few lines:
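HepaRG, 48 h exposure, 8-pt half-log dilutions from 100 uM, 0.5% DMSO vehicle, duplicates; qRT-PCR (Fluidigm array) of LPL mRNA vs housekeeping genes; bidirectional curve fit relative to DMSO baseline.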

Read-out in assay [18]: MicroRNA 122 (MIR122), gene 406906
Description: LTEA_HepaRG_MIR122: Life Technologies and Expression Analysis (LTEA) Assay for MicroRNA 122 (MIR122) using HepaRG (AID 2283516). Further: the transcript read is the microRNA miR-122. In a few lines:
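Human liver HepaRG cultures receive test chemicals for 48 h at eight half-log concentrations from 100 uM. Expression is quantified by qRT-PCR with ACTB/GAPDH/POLR2A normalization and fitted bidirectionally against 0.5% DMSO.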

Read-out in assay [19]: matrix metalloproteinase-10 (MMP10), MMP10 (gene 4319)
Description: LTEA_HepaRG_MMP10: Life Technologies and Expression Analysis (LTEA) Assay for matrix metalloproteinase-10 (MMP10) using HepaRG (AID 2283517). An outline of the steps:
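Transcript levels come from Fluidigm qRT-PCR normalized to three housekeeping genes, with curves fitted bidirectionally against 0.5% DMSO. Human HepaRG cells were dosed for 48 hours at concentrations up to 100 uM.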

Read-out in a further assay: HGF (gene 3082)
Description: LTEA_HepaRG_HGF: Life Technologies and Expression Analysis (LTEA) Assay for Hepatocyte Growth Facto (HGF) using HepaRG (AID 2283505). In a few lines: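 Differentiated HepaRG cells in serum-free induction medium exposed 48 h in duplicate, 8 half-log concentrations from 100 uM in 0.5% DMSO. HGF mRNA by qRT-PCR, normalised to ACTB, GAPDH, POLR2A; bidirectional fitting.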

Hypoxia-inducible factor 1-alpha (Homo sapiens), sequence (Q16665 whole entry, looked up): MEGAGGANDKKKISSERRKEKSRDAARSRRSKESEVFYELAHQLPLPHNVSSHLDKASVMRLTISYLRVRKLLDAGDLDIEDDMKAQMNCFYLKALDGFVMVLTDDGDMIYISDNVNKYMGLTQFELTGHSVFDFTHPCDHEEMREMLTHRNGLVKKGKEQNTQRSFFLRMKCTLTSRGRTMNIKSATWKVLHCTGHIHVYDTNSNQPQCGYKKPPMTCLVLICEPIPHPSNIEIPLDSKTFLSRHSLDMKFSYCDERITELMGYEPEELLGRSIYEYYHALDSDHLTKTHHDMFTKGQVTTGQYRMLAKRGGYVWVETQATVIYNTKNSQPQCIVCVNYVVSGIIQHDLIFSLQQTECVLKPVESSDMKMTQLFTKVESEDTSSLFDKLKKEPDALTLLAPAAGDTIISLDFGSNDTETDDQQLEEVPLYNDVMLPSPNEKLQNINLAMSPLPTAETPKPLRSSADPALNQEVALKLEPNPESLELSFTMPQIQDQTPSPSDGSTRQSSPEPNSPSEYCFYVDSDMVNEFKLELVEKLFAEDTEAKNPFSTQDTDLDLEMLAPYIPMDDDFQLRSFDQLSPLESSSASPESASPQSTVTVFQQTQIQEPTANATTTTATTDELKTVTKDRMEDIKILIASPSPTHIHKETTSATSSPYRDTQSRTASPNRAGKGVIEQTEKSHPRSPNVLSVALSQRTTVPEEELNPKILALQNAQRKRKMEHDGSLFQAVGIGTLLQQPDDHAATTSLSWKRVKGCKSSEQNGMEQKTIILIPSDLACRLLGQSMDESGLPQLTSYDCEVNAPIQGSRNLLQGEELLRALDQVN

Turning to `O=C(O)c1cccnc1`, the compound was classed as inactive in [1], in assay [2], in assay [3], in assay [4], in assay [5] and in assay [6]. Also, the compound was classed as inactive in assay [7], in [8], in assay [9], in assay [10], in [11] and in assay [12]. Also, the outcome in assay [13], in assay [14], in assay [15], in [16], in [17] and in assay [18] was inactive. Besides, the outcome in assay [19] was inactive.
One may read the AC50 as the concentration at which the activity in the assay is half-maximal. As for `Cc1ccc(-c2cc(C(F)(F)F)nn2-c2ccc(S(N)(=O)=O)cc2)cc1`, the AC50 in assay [1] is 50 µM (active); in assay [2], 67.5 µM (active); in assay [7] it was 73.7 µM (active); in assay [8], 81.3 µM (active); in assay [11], 81.4 µM (active); in [15], 83.4 µM (active). Also, the AC50 in assay [17] was 87.4 µM (active). Also, the outcome (in [3]; in [4]; in assay [5]; in assay [6]; with HGF (gene 3082); in assay [12]) was inactive. Further, the compound was called inactive in assay [13], in assay [14], in assay [16], in [18] and in assay [19].
Regarding `CC(=O)CC(c1ccccc1)c1c(O)c2ccccc2oc1=O` (stereo not drawn), the compound was called inactive in [1], in assay [2], in assay [3], in assay [4], in [5] and in assay [6]. For the same compound, the compound was called inactive (in assay [7]; in the assay with HGF (gene 3082); in assay [8]; in assay [11]; in assay [12]; in [13]). Moreover, the outcome in assay [14], in assay [15], in assay [16], in assay [17], in assay [18] and in assay [19] was inactive.
For `CCCCCCCCCC[N+](C)(C)[O-]`, the compound was called inactive in assay [1], in assay [2], in assay [3], in assay [4], in assay [5] and in assay [6]. Besides, the outcome (in assay [7]; in the assay with HGF (gene 3082); in assay [8]; in assay [11]; in assay [12]; in assay [13]) was inactive. Moreover, the compound was called inactive in [14], in assay [15], in [16], in [17], in assay [18] and in assay [19].
